Records with an inconclusive call do not appear. Where a call stands in place of a potency, no number is given. A number with no mark means an inactive call. Active and inactive are the calls of the source. Calls follow the shape of the dose curve; as a rule, active = well fitted activation curve with a large enough effect; inconclusive = small, poorly fitted or top-dose-only effect; inactive = flat fitted curve, though single readings scatter.
test: Primary redox qHTS assay for identification of artifact compounds. (AID 1845223); settings: Amplex Red/HRP redox cycling with DTT, fluorescence; series mostly up to 53.8 µM
Text: PI: Alexander Tropsha Ph.D.
UNC Eshelman School of Pharmacy
University of North Carolina, Chapel Hill, North Carolina
Hits from high-throughput screening (HTS) of chemical libraries are often false positives due to their interference with the assay detection technology. In response to this problem, we generated the largest publicly available library of chemical liabilities and developed a free webtool to predict HTS artifacts, both of which are described herein. More specifically, we generated, curated, and integrated HTS datasets for thiol reactivity, redox activity, and luciferase (firefly and nano) activity. Using these curated datasets, we developed and validated several Quantitative Structure-Interference Relationship (QSIR) models to predict nuisance behavior. […] These models were employed for virtual profiling of the National Center for Advancing Translational Science's (NCATS) in-house library, and 256 compounds for each assay were selected for the experimental validation of nuisance behavior. The BA for these external predictions ranged from 58 to 78% for compounds within the applicability domains of the models. […] The models developed in this study, along with aggregation models previously developed by our group (SCAM Detective) were implemented in "Liability Predictor," an online tool which may be used as part of chemical library design or for triaging HTS hits. Both the models and the curated datasets are publicly available at https://liability.mml.unc.edu/.
SEQUENCE No. (e.g., 1, 2, 3, etc.); […] (e.g., Cells, Incubation, Reagent, etc.); VALUE; DESCRIPTION.
1; Reagent; 3 uL; Amplex Red and HRP mixture.
2; Compounds and control; 16 nL; Kalypsis pin tool (Wako USA) equipped with a 1536-well pin head. […]
6; Detection; Fluorescence, ViewLux microplate reader, 525 nm excitation, 598 nm emission.
NOTES (numbers refer to Sequence numbers above)
1. 3 uL of a mixture containing Amplex Red (25 uM final concentration) and horseradish peroxidase (HRP; 250 mU/mL final concentration) in assay buffer (HBSS) was dispensed into all wells of a 1536-well assay plate (solid-bottom black plate; Greiner Bio One, Monroe, NC).
2. A Wako Pin-tool (Wako Automation, Richmond, VA) was used to transfer 16 nL of compounds (consisting of 7-plates in qHTS format, final concentration range 18.3 nM to 114 uM) or control DA3003 (final concentration range 1.22 nM to 40 uM).
3. 15 min. incubation at room temperature protected from light.
4. 1 uL of DTT (prepared fresh; final concentration 250 uM) was dispensed for a final assay volume of 4 uL.
5. Plates were centrifuged (121xg, 15 seconds) and incubated for 30 minutes at room temperature protected from light.
6. Samples were read for fluorescence (Ex/Em = 525(20)/598(25) nm) on a ViewLux CCD imager (PerkinElmer). Data were normalized to DMSO (0% activity) and DA3003 (10 uM final concentration; 100% activity) and the resulting percent inhibition data were fitted to a 4-parameter Hill equation using NCATS in-house software.

Structure (SMILES)	Potency	redox activity (% of DA3003)
C[C@@H]1CC[C@]2(C)C(C[C@@H](O)[C@H](O)[C@]23CO3)[C@@]1(C)CCc1ccoc1 (stereo not given in full)	inactive	–
CCOC(=O)N1CCC(NCCNC(=O)c2ccccc2C)CC1	inactive	–
CC(C)c1nc(N(C)S(C)(=O)=O)nc(-c2ccc(F)cc2)c1/C=C/[C@@H](O)C[C@@H](O)CC(=O)O	inactive	–
CC(=O)N1CCN(NC(=O)c2ccc(F)cc2)CC1	inactive	–
O=c1c2ccccc2nc2n1CCC2O (stereo not given)	inactive	–
COc1ccc2c(c1)OC[C@]1(O)c3cc4c(cc3O[C@H]21)OCO4	inactive	–
CC(C)N(C[C@H]1O[C@@H](n2cnc3c(N)ncnc32)[C@H](O)[C@@H]1O)C1CC(CCc2nc3ccc(C(C)(C)C)cc3[nH]2)C1 (stereo not given in full)	inactive	–
COc1cc([C@H]2OC[C@@H]3[C@@H](c4ccc(O[C@@H]5O[C@H](CO)[C@@H](O)[C@H](O)[C@H]5O)c(OC)c4)OC[C@]23O)ccc1O	inactive	–
Cc1cc(C)cc(NC(=O)Cc2ccc(OC(C)(C)C(=O)O)cc2)c1	inactive	–
CC1(O)CCC2C(C(=O)O)=COC(OC3OC(CO)C(O)C(O)C3OC(=O)/C=C/c3ccc(O)cc3)C21 (stereo not given)	inactive	–
CC1=C2C3OC(=O)C(C)C3(O)CCC2(C)CCC1=O (stereo not given)	inactive	–
NC(=O)[C@H]1CCCCc2c1[nH]c1ccc(Cl)cc21	inactive	–
CC1CCC2(C)C(CC(O)C(O)C23CO3)C1(C)CCC1=CC(O)OC1=O (stereo not given)	inactive	–
O=C(c1ccccn1)c1cnn2c(-c3ccncc3)ccnc12	inactive	–
CN1C(=O)c2ccccc2-n2c(nc3ccccc3c2=O)[C@@]12O[C@H]2c1ccccc1	inactive	–
CCCCCCc1cccc(NC(=O)[C@H](N)CCP(=O)(O)O)c1	–	-3.89% [at 11.5 µM]
COc1ccccc1CC(C(=O)O)N(C)C(=O)c1ccccc1 (stereo not given)	inactive	–
O=C(NCc1ccc(OC(F)(F)F)cc1)C1c2ccccc2C(=O)N1C1CCOCC1 (stereo not given)	inactive	–
CC(=O)OC1C(O)CC(O[C@@H]2O[C@H](CO)[C@@H](O)[C@H](O)[C@H]2O)C2CCC3C(=O)OC(c4ccoc4)CC3(C)C21 (stereo not given in full)	inactive	–
C[C@H]1[C@H](C)CC[C@]2(C(=O)O)CC[C@]3(C)C(=CC[C@@H]4[C@@]5(C)C[C@@H](O)[C@H](O)[C@@](C)(CO)[C@@H]5CC[C@]43C)[C@H]12	inactive	–

Structure (SMILES)	Potency	redox activity (% of DA3003)
CCN[C@@H]1C[C@H](N)[C@@H](O[C@H]2OC(CN)=CC[C@H]2N)[C@H](O)[C@H]1O[C@H]1OC[C@](C)(O)[C@H](NC)[C@H]1O	inactive	–
CC1CCC2(C)C(CC(O)C(O)C23CO3)C1(C)CCC1=CC(=O)OC1O (stereo not given)	inactive	–
CC(C)=CC/C=C(/C)[C@H]1CC[C@]2(C)[C@@H]1[C@H](O)CC1[C@@]3(C)CC[C@H](O)C(C)(C)[C@@H]3[C@@H](O[C@@H]3O[C@H](CO)[C@@H](O)[C@H](O)[C@H]3O[C@@H]3O[C@@H](C)[C@H](O)[C@@H](O)[C@H]3O)C[C@]12C (stereo not given in full)	inactive	–
COc1cc(/C=C/C(=O)O[C@H]2[C@H](OC(=O)/C=C/c3cc(OC)c(O)c(OC)c3)O[C@H](CO[C@@H]3O[C@H](CO)[C@@H](O)[C@H](O)[C@H]3O)[C@@H](O)[C@@H]2O)ccc1O	inactive	–
C=C(C)[C@H]1C[C@@H](O)C(=C)CC[C@@H](O)C(=C)[C@@H](O)C1	inactive	–
CC(CCC1C(C(=O)O)=CC(=O)CC1(C)C)O[C@@H]1O[C@H](CO)[C@@H](O)[C@H](O)[C@H]1O (stereo not given in full)	inactive	–
O=C(O[C@H]1[C@@H]2C=CO[C@@H](O[C@@H]3O[C@H](CO)[C@@H](O)[C@H](O)[C@H]3O)[C@@H]2[C@@]2(CO)O[C@@H]12)c1ccc(O)cc1	inactive	–
CC1(C)CC[C@]2(C(=O)O[C@@H]3O[C@H](CO)[C@@H](O)[C@H](O)[C@H]3O)CC[C@]3(C)C(=CCC4[C@@]5(C)C[C@@H](O)[C@H](O)C(CO)(CO)C5CC[C@]43C)C2[C@@H]1O (stereo not given in full)	inactive	–
CC(=O)O[C@@H]1[C@H]2[C@@H](OC(=O)c3ccccc3)[C@@H](C)C[C@]2(O)[C@H](OC(C)=O)[C@@]2(C)[C@@H]3CC(C)(C)C(=O)[C@]3(OC(C)=O)C[C@@]12C	inactive	–
CC1CCC23COC(=O)C2=CC(O)CC3C1(C)CCC1=CC(=O)OC1O (stereo not given)	inactive	–
COc1cc(NC(=O)c2ccccn2)ccc1Cl	inactive	–
O=C1N(CC2CCCCN2)CCN1c1ccccc1 (stereo not given)	inactive	–
CC/C=C/CC1=C(CCCCCCCC(=O)O)CCC1=O	inactive	–
COC1CC(=O)CCC(C)OC(=O)CC1O (stereo not given)	inactive	–
COc1cc(C)c(C(=O)O[C@H]2[C@@H](O)[C@H](n3ccc(=O)[nH]c3=O)O[C@@H]2CO)c(OC)c1	inactive	–
CN(C)C/C=C/C(=O)Nc1ccc(C(=O)Nc2cccc(Nc3ncc(Cl)c(-c4c[nH]c5ccccc45)n3)c2)cc1	inactive	–
CC(=O)OC[C@]12[C@H](OC(C)=O)C(=O)[C@@H]3[C@@H](OC(C)=O)[C@@]14O[C@@]3(C)COC(=O)c1cccnc1[C@@H](C)[C@H](C)C(=O)O[C@@H]([C@H](OC(C)=O)[C@@H]2OC(C)=O)[C@]4(C)O	inactive	–
O=C(Nc1cccnn1)N1CCC(=Cc2cccc(Oc3ccc(C(F)(F)F)cn3)c2)CC1	inactive	–
NC1CCC(N[C@@H]2C[C@H]2c2ccccc2)CC1 (stereo not given in full)	inactive	–
CC(C)C(=O)O[C@@H]1[C@@H](O)[C@@H](O[C@H]2O[C@H](CO)[C@@H](O)[C@H](O)[C@H]2O)O[C@H](CO)[C@H]1O	inactive	–
